Measurements reported in ChEMBL document CHEMBL3988442, “University of Dundee, Small-Polar-MMV Screening Library” (2021).

biological target: T1, Aspartate--tRNA(Asp/Asn) ligase (Mycobacterium tuberculosis (strain ATCC 25618 / H37Rv)) (UniProt P9WFW3); test: Assay for Asp RNA synthetase-1 from Mycobacterium tuberculosis; assay type: functional; set-up: scale not given: in the data most compounds retested in dose-response had high values; details: 30 µM
T1 sequence (whole entry): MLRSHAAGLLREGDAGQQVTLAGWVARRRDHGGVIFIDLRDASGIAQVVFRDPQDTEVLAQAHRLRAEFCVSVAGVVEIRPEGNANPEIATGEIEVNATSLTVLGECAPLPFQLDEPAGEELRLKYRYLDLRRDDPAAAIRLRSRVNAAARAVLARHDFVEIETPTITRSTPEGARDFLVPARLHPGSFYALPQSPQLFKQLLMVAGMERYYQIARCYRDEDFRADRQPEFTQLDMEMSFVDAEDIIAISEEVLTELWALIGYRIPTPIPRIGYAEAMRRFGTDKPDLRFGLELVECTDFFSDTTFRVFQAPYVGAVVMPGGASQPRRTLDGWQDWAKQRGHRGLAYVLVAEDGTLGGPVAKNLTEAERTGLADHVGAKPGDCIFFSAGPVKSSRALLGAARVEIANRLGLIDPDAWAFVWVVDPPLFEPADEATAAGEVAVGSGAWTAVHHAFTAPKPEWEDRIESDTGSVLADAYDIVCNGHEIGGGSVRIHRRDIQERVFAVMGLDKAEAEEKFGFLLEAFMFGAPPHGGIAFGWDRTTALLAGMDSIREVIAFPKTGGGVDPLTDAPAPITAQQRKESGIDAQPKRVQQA

Compound	Percent Effect
O=C(NCCc1cccc(O)c1)NC1CCN(c2ccccc2)C1=O (stereo not given)	-2.7%
Cc1nonc1CN(C)CC1(O)CCCN(CCC2CCCCC2)C1=O (stereo not given)	0.149%
O=C1O[C@@H]2CN(Cc3ccccc3)C[C@@H]2N1CCCN1CCOCC1	-3.37%
N#Cc1ccnc(N2CCC(c3nccn3Cc3cscn3)CC2)c1	-4.66%
CS(=O)(=O)NCC(=O)N1CCCC1c1noc(C2CC2)n1 (stereo not given)	0.264%
CCSCCC(=O)Nc1ncn(CC(=O)NCc2ccccc2)n1	-2.33%
CCc1nsc(NC2CCCn3nc(CC)nc32)n1 (stereo not given)	1.74%
CC(C)c1nccn1CCCNC(=O)c1ccc(N(C)C)nc1	-2.17%
Cc1ccc(C(=O)N2CCN(S(C)(=O)=O)CC2)cc1N1CCNC1=O	-4.61%
FC(F)(F)COCCN1CCCC(c2noc(C3CC3)n2)C1 (stereo not given)	-0.517%
CC(C)N1CCC(NCc2cccnc2N(C)C)CC1	-1.8%
O=C(NCc1ccncc1)N(Cc1ccccc1F)C1CC1	-1.67%
CCN(CC1CN(Cc2ncc(C)o2)CCO1)c1cccnn1 (stereo not given)	-1.34%
O=C(Nc1cccc(OCc2ccc(F)cc2)c1)C1COCCO1 (stereo not given)	-1.28%
Cc1ccc(C(NC(=O)[C@H]2CC[C@@H](O)CC2)c2cccnc2)cc1C (stereo not given in full)	-3.21%
N#Cc1cn(CC(=O)NC2CC2)c2ccc(Br)cc2c1=O	0.517%
Cc1ccc(CNCc2nnc3n2CCCC3C(F)(F)F)o1 (stereo not given)	0.425%
O=C1N(Cc2ccccc2F)CCCC12CCN(C1CCSCC1)C2 (stereo not given)	-2.75%
Cc1nn(-c2ccccc2)c2c1C(c1ccc(C(=O)O)cc1)CC(=O)N2 (stereo not given)	1.57%
CNC(=O)Cn1cc(C#N)c(=O)c2cc(Br)ccc21	0.0345%

Compound	Percent Effect
CSc1cccc(CN(C)C(=O)C2CC(=O)N(CCN(C)C)C2)c1 (stereo not given)	-2.59%
CC(=O)N1CCCN(c2nccc(-c3cn(C)nc3C)n2)CC1	-4.22%
NC(=O)C1CCN(Cc2cccc(NC(=O)c3ccsc3)c2)CC1	-1.25%
O=C(NCCN1CCOCC1)NCc1ncc(-c2ccccc2)o1	1.62%
CCN(CC(=O)NC)C(=O)Cc1nc(-c2ccco2)oc1C	-4.7%
CCN(CC)CC(=O)NCCc1csc(N2CCCC2)n1	1.28%
CC(C)CN1CCCn2nc(CNC(=O)CCN)cc2C1	-0.839%
CCc1nc(CNC(=O)Nc2ccc(C(=O)NC)cc2C)cs1	-0.0804%
O=C(CCNS(=O)(=O)c1ccccc1)NCc1ccoc1	-2.82%
CSc1cccc(CNC(=O)C2CC(=O)N(CCN(C)C)C2)c1 (stereo not given)	2.84%
CCNC(=O)NC(=O)CSC(C)c1ccccc1F (stereo not given)	2.19%
CC(=O)c1cn(CC(=O)NC(C(=O)O)C(C)C)c2ccccc12 (stereo not given)	-0.402%
CCc1nsc(NC2CCCn3nc(COC)nc32)n1 (stereo not given)	-2.56%
Cc1cnn(C2CN(CC(O)c3ccc(F)cc3)C2)c1 (stereo not given)	-2.19%
CN(CCO)Cc1nnc(C2CCN(C(=O)C(C)(C)C)CC2)n1C	3.14%
CSCC(=O)N1CCCC1c1noc(C2CC2)n1 (stereo not given)	0.839%
O=C1CC(c2cccs2)c2cnn(C3CCCC3)c2N1 (stereo not given)	-1.62%
CN(Cc1csc(-c2cccs2)n1)C(=O)CCn1ccccc1=O	-1.85%
O=C1N(Cc2cccc(F)c2F)CCCC1(O)CN1CCCOCC1 (stereo not given)	-2.15%
Cn1cc(CNc2ncnc3c2CCN(Cc2ccsc2)CC3)cn1	1.05%
